From PubChem BioAssay
Values without a mark were called inactive. Some of the results follow. Active and inactive are the calls of the source.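 The calls were made as follows, unless noted: active = mean inhibition over 43.08%, the solvent-only control mean plus 3 SD; inactive = the rest.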

How the values were obtained:
[1] = growth loss of phage-infected E. coli expressing H. pylori AddAB, confirmation, AddAB inhibitor project, absorbance, E. coli V3065, T4 phage, triplicate (AID 488942;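 active = mean inhibition above a set limit taken from the earlier primary screen, cut at about 13% in these data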;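 also: higher means less bacterial growth since AddAB block lets phage replicate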); settings: OD, at 11.9 µM, stronger effect = higher value, T4 phage with gene 2 nonsense mutations
[2] = growth loss of RecBCD+ E. coli with mutant T4 phage, counter-screen for AddAB inhibitor project, absorbance, V66 E. coli (AID 488955;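 active = mean inhibition above the mean of solvent-only control wells plus 3 SD, cut at about 4% in these data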;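 also: optical density read after an 18 h incubation at 37 °C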); settings: OD growth, at 11.9 µM, stronger effect = higher value
[3] = bacterial viability inhibition counter-screen, confirmation, counter-screen for AddAB inhibitor project, absorbance (AID 488956; in the data active = inhibition above about 25%); settings: absorbance (AddAB counterscreen), at 11.9 µM, stronger effect = higher value
[4] = target: Platelet-activating factor acetylhydrolase IB subunit alpha1 (Homo sapiens) (UniProt Q15102); experiment: PAFAH1B3 enzyme inhibitors, confirmation, biochemical, fluorescence polarization, human (AID 493032;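 active = average inhibition over triplicate runs above the hit cutoff set in the earlier primary screen, cut at about 25% in these data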;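 also: 0% = enzyme with DMSO and 100% = wells lacking PAFAH1B3 protein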); settings: recombinant PAFAH1B3, FP-Rh activity-based probe, at 3.39 µM, stronger effect = higher value
[5] = target: Galanin receptor type 2 (Homo sapiens) (UniProt O43603); experiment: GALR2 antagonists, retest of hits, confirmation, cell-based (AID 866; in the data active = inhibition above about 27%;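 also: cells stimulated with galanin at about its EC80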); settings: GALR2-expressing cells, antagonist mode, at 4 µM, stronger effect = higher value
[6] = inhibitors of NFAT-driven beta-lactamase reporter, confirmation, counter-screen for GALR2 antagonist project, CHO NFAT-bla cells, FRET readout (AID 867;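 active = inhibition above the mean inhibition across tested compounds plus 3 SD, cut at about 27% in these data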;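 also: 0% = 500 nM thapsigargin stimulated wells and 100% = unstimulated BSA only wells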); settings: thapsigargin-stimulated, at 4.2 µM, stronger effect = higher value
[7] = target: Nuclear receptor coactivator 3 (Homo sapiens) (UniProt Q9Y6Q9); experiment: SRC3 coactivator transcriptional activity inhibitors, confirmation, cell-based, luminescence, quadruplicate (AID 588792); settings: HEK293 GAL4-SRC3 luciferase reporter, at 3.6 µM, stronger effect = higher value;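 also: 0% = DMSO treated cells and 100% = gossypol at 36 µM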
[8] = system: transactivating tegument protein VP16 (Human herpesvirus 1), Gal4-VP16 luciferase reporter; experiment: VP16 transactivation inhibitors, counter-screen for SRC3 inhibitor project, cell-based, luminescence, high throughput (AID 588794; in the data active = inhibition above about 30%); settings: mammalian cells, VP16-driven luciferase reporter luminescence; at 3.6 µM; stronger effect = higher value
[9] = target: Nuclear receptor coactivator 1 (Homo sapiens) (UniProt Q15788); experiment: SRC1 coactivator transcriptional activity inhibitors, confirmation, cell-based, luminescence, quadruplicate (AID 588820;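 active = mean inhibition above 46.68%, the untreated control wells mean plus 3 SD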;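 also: 0% = DMSO wells and 100% = gossypol 36 µM treated wells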); settings: HEK293 GAL4-SRC1 luciferase reporter, at 3.6 µM, stronger effect = higher value
[10] = VP16 transactivation inhibitors, counter-screen for SRC1 inhibitor project, cell-based, luminescence, high throughput (AID 588824; in the data active = inhibition above about 25%); settings: cell-based VP16 transactivation luciferase luminescence; at 3.6 µM; stronger effect = higher value
[11] = growth loss of phage-infected RecBCD+ E. coli, confirmation, RecBCD inhibitor project, absorbance, E. coli V66, T4 gene 2 phage (AID 651982;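 active = mean inhibition over triplicates exceeding the hit threshold derived in the original primary screen, cut at about 11% in these data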); settings: E. coli V66 + T4 2- phage, growth OD; at 11.9 µM; stronger effect = higher value
[12] = E. coli viability inhibition, counter-screen for RecBCD inhibitor project, absorbance, high throughput (AID 651983; in the data active = inhibition above about 20%;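 also: E. coli strain V66 grown with compound alone and no phage infection; 0% = bacteria with DMSO vehicle only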); settings: absorbance (OD) growth, at 11.9 µM, stronger effect = higher value
[13] = growth loss of phage-infected AddAB-carrying E. coli, confirmation, counter-screen for RecBCD inhibitor project, absorbance, E. coli V3065, T4 phage (AID 651984;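 active = mean inhibition above the solvent-only control wells' mean plus 3 SD, cut at about 22% in these data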;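 also: higher means less bacterial growth from phage killing when AddAB is blocked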); settings: E. coli expressing H. pylori AddAB + T4 phage, OD growth; at 11.9 µM; stronger effect = higher value; gene 2 mutant T4, recBCD-deleted host
[14] = target: Photoreceptor-specific nuclear receptor (Homo sapiens) (UniProt Q9Y5X4); experiment: NR2E3 agonist confirmation in cells, cell-based, luminescence, CHO-S two-hybrid (AID 624378;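 active = average inhibition above a cutoff equal to the mean inhibition of all tested compounds plus one SD, cut at about 70% in these data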;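 also: 0% = DMSO in NR2E3 cells and 100% = DMSO in cells lacking NR2E3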); settings: CHO-S mammalian two-hybrid NR2E3-NCOR, luciferase luminescence; at 3.98 µM; stronger effect = higher value
[15] = GAL4-VP16 reporter modulators, confirmation, counter-screen for NR2E3 agonist project, cell-based, luminescence, CHO-S, high throughput (AID 624379;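 active = mean inhibition above a cutoff equal to the average over all tested compounds plus one standard deviation, cut at about 70% in these data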;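 also: 0% = DMSO with VP16-transfected cells and 100% = DMSO with cells lacking VP16; higher means less reporter light so more repression of VP16 activity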); settings: CHO-S GAL4-VP16 luciferase reporter, at 3.98 µM, stronger effect = higher value
[16] = StAR promoter reporter inhibitors, counter-screen for LRH-1 inverse agonist project, cell-based, luminescence, high throughput (AID 651611; in the data active = inhibition above about 28%); settings: StAR promoter luciferase reporter counterscreen, at 3.6 µM, stronger effect = higher value
[17] = target: Nuclear receptor subfamily 5 group A member 2 (Homo sapiens) (UniProt O00482); experiment: LRH-1 (NR5A2) inverse agonists, retest, confirmation, cell-based, luminescence (AID 651613; in the data active = inhibition above about 42%;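 also: HEK293T cells co-transfected with LRH-1 and StAR promoter luciferase reporter; 0% = vehicle wells and 100% = parental cells lacking receptor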); settings: cell-based LRH-1 luciferase reporter, inverse agonism; at 3.6 µM; stronger effect = higher value
[18] = target: Steroidogenic factor 1 (Homo sapiens) (UniProt Q13285); experiment: SF1 (NR5A1) inverse agonists, counter-screen for LRH-1 inverse agonist project, cell-based, luminescence, high throughput (AID 651614; in the data active = inhibition above about 44%;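 also: cells cotransfected with StAR promoter reporter and SF1 expression vector; 0% = vehicle on cells with receptor and 100% = vehicle on cells lacking receptor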); settings: cell-based SF1 luciferase reporter, at 3.6 µM, stronger effect = higher value
[19] = VP16 transactivation reporter inhibitors, counter-screen for LRH-1 inverse agonist project, cell-based, luminescence, high throughput (AID 651615; in the data active = inhibition above about 33%); settings: Gal4-VP16 luciferase reporter cells, at 3.6 µM, stronger effect = higher value
[20] = Gal4-VP16 luciferase reporter inhibitors, counter-screen for COUP-TFII antagonist project, cell-based, luminescence, HEK293 (AID 687007; in the data active = inhibition above about 13%); settings: at 8.5 µM, stronger effect = higher value
[21] = target: COUP transcription factor 2 (Homo sapiens) (UniProt P24468); experiment: NR2F2 transcriptional activity inhibitors, confirmation, cell-based, luciferase reporter, HEK293, triplicate (AID 687008;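 active = mean inhibition over three repeats above a set limit taken from the earlier primary screen, cut at about 38% in these data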;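 also: 100% = cells given the luciferase reporter alone without the COUP-TF2 vector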); settings: HEK293 NGFI-A luciferase reporter, luminescence; at 8.5 µM; stronger effect = higher value
Sequence of COUP transcription factor 2 (Homo sapiens) (P24468 whole entry, looked up): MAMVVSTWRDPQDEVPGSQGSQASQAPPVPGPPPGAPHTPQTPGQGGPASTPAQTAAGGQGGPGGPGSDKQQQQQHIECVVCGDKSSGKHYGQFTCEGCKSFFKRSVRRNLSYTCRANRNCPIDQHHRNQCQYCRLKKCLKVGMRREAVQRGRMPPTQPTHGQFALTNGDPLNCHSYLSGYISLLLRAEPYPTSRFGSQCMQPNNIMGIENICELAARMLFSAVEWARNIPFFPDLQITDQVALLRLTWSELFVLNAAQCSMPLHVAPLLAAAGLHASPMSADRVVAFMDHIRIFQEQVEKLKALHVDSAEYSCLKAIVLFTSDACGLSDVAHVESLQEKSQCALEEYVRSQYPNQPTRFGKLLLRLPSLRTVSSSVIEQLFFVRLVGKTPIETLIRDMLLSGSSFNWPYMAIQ

Sequence of Nuclear receptor coactivator 3 (Homo sapiens) (Q9Y6Q9 whole entry, looked up, the tested form may be a part): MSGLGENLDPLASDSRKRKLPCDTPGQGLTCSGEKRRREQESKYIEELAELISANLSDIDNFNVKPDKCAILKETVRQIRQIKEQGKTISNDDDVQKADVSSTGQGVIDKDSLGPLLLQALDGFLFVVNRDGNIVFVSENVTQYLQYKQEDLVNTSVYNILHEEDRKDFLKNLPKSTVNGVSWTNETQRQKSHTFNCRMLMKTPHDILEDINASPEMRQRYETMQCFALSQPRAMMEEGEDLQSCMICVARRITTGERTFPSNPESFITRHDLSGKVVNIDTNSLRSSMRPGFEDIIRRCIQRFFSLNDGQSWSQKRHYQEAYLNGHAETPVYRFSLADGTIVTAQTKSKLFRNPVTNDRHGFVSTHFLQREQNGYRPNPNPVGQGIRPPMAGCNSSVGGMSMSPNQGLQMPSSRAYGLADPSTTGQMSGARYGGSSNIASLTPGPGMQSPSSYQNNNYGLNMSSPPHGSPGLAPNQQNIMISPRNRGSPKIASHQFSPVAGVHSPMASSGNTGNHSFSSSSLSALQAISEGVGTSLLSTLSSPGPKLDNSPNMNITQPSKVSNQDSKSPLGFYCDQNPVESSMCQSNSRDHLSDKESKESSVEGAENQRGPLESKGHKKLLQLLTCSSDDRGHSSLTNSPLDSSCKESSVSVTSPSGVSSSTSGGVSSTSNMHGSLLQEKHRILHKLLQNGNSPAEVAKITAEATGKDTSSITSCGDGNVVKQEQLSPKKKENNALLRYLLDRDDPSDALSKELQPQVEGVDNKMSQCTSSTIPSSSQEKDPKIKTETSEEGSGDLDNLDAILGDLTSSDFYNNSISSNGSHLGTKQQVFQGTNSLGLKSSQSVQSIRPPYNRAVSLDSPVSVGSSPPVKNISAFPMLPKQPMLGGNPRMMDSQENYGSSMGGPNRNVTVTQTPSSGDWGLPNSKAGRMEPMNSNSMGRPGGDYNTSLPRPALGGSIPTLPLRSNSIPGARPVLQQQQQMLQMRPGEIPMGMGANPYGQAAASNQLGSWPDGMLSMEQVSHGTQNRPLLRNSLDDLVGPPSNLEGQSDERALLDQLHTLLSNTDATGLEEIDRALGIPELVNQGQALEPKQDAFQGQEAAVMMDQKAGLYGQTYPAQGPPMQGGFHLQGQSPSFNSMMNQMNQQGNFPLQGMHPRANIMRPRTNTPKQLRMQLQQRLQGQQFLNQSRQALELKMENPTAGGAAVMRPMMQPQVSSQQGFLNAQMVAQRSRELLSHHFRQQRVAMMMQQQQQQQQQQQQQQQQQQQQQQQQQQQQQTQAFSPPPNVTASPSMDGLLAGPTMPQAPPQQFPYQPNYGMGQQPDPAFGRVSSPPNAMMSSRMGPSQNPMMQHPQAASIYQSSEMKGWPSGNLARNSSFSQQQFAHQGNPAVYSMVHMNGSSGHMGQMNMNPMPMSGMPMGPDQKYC
Sequence of Nuclear receptor subfamily 5 group A member 2 (Homo sapiens) (O00482 whole entry, looked up): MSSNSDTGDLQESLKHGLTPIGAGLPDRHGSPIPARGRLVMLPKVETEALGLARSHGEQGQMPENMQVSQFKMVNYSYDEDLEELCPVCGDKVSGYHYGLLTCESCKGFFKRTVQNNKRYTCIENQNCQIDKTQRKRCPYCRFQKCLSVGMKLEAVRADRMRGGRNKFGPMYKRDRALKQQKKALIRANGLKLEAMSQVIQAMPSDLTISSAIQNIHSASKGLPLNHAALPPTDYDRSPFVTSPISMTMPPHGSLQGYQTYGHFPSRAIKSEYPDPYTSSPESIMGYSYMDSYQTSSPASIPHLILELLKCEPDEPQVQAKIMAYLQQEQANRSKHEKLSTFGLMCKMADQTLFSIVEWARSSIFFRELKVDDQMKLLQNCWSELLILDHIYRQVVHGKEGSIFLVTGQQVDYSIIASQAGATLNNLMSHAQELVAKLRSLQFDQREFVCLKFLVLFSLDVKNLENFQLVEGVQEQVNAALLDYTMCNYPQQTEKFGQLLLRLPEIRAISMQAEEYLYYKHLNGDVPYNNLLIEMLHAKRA
Sequence of Photoreceptor-specific nuclear receptor (Homo sapiens) (Q9Y5X4 whole entry, looked up, the tested form may be a part): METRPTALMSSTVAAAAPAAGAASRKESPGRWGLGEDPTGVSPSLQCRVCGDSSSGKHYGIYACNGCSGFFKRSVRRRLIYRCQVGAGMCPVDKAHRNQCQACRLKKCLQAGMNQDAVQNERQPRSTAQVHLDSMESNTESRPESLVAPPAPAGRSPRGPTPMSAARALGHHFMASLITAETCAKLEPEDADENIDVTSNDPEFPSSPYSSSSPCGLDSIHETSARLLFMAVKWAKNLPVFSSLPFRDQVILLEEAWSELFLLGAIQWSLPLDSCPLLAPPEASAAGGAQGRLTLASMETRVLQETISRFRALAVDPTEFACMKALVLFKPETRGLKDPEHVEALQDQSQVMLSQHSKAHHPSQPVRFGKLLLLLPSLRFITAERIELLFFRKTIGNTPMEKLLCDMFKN
Sequence of Galanin receptor type 2 (Homo sapiens) (O43603 whole entry, looked up): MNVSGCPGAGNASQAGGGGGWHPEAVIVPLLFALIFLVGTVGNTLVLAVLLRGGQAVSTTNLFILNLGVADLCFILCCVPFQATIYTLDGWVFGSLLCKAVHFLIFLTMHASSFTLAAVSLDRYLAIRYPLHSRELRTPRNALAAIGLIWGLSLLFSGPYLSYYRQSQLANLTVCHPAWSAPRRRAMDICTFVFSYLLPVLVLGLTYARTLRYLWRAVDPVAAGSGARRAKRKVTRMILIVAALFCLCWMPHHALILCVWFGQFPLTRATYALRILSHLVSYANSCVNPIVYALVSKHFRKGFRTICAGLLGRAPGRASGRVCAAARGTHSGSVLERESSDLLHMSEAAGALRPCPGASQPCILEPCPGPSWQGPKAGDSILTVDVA
Sequence of Nuclear receptor coactivator 1 (Homo sapiens) (Q15788 whole entry, looked up, the tested form may be a part): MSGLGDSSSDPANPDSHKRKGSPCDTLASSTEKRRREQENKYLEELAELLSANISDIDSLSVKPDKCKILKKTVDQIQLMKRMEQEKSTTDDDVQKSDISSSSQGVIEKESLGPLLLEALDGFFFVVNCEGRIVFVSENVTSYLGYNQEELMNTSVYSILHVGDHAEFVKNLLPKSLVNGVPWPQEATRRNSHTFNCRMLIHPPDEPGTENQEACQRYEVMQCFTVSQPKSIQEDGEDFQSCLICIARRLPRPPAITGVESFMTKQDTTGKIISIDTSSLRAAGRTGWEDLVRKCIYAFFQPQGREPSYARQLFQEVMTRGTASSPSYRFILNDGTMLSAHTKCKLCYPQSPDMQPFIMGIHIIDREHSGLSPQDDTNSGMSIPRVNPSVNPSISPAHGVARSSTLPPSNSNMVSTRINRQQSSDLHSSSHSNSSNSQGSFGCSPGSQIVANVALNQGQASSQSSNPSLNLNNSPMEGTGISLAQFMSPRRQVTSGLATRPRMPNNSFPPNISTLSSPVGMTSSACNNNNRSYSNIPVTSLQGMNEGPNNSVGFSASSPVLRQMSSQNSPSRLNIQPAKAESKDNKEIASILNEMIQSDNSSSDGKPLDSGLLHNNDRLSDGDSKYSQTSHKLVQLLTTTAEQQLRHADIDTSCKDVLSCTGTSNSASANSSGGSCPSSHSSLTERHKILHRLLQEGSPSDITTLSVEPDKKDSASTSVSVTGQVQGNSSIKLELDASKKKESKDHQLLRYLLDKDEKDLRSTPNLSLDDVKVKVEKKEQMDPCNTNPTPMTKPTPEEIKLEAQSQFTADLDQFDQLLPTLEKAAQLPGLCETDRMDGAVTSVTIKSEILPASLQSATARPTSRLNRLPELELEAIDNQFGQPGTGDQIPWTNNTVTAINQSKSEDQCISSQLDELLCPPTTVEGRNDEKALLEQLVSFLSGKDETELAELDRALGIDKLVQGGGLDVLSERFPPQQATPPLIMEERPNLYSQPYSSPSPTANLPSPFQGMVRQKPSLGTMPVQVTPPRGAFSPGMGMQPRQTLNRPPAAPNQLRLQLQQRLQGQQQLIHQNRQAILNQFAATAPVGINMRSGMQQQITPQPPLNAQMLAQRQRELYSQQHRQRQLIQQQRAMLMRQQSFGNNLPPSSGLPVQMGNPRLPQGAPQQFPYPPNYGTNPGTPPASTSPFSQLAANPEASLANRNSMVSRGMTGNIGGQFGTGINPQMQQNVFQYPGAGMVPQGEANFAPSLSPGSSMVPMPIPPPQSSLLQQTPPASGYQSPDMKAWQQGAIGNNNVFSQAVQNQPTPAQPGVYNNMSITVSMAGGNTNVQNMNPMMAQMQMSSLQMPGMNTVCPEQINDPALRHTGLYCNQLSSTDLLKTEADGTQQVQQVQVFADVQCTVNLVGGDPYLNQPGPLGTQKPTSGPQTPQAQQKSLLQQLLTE
Sequence of Platelet-activating factor acetylhydrolase IB subunit alpha1 (Homo sapiens) (Q15102 whole entry, looked up): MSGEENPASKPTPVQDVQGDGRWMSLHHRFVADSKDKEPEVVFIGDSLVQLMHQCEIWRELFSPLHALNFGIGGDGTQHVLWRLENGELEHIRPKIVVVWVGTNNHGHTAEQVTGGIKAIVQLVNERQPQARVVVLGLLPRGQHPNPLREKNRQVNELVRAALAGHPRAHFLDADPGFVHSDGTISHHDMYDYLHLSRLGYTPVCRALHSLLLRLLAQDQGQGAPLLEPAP

In the case of O=C(Cn1c(=O)sc2ccccc21)Nc1nc2c(s1)CCCC2, the inhibition [1] is reported as 2.31%, the inhibition [2] is reported as 4.07% (active) and the inhibition [3] is reported as 3.15%.

For COc1ccc(C2=Nn3c(nnc3-c3ccccc3OC)SC2)cc1OC1CCCC1, the inhibition [4] was 35.2% (active).

COC(=O)Cc1cc(=O)oc2c(C)c(O)ccc12 showed an inhibition [5] of 7.7% and an inhibition [6] of 16.5%.

CC(=O)Nc1ccc(S(=O)(=O)Nc2ccc(N3CCCCC3)cc2)cc1 gave an inhibition [7] of -3.95%, an inhibition [8] of 0.96% and an inhibition [9] of 4.11%. The inhibition [10] was 2.83%.

For Oc1c(CN2CCN(c3ccc(F)cc3)CC2)cc(Cl)c2cccnc12, the inhibition [7] was 52.3% (active), the inhibition [8] was 42.8% (active) and the inhibition [11] was 4.78%. It also gave an inhibition [12] of 6.62% and an inhibition [13] of 3.33%.

Work on COc1cnc(-c2ccccn2)nc1Oc1ccc(C(C)(C)C)cc1 yielded an inhibition [14] of 28.4% and an inhibition [15] of 13.6%.

With COc1cccc2c1C(=O)c1c(O)c3c(c(O)c1C2=O)CC(O)(C(C)=NNC(=O)c1ccc(Cl)c(Cl)c1)CC3OC1CC(N)C(O)C(C)O1 (centres undefined) the inhibition [16] was 72.7% (active), the inhibition [17] was 75.1% (active) and the inhibition [18] was 94.8% (active). For the same compound, the inhibition [19] was 65.9% (active), the inhibition [20] was 41.2% (active) and the inhibition [21] was 32.5%.

In the case of c1csc(Cc2nn3c(-c4ccncc4)nnc3s2)c1, the inhibition [7] is reported as 29.8% and the inhibition [8] is reported as 20.8%.

O=C(NCc1cccs1)C1CCN(S(=O)(=O)c2ccccc2F)CC1 showed an inhibition [7] of 0.65% and an inhibition [8] of -0.48%.

O=C(Nc1ccn(Cc2ccccc2F)n1)c1ccc(COc2ccccc2Cl)cc1 gave an inhibition [7] of 10.9% and an inhibition [8] of 22.1%.

For Cc1ccc(NC(=O)C2c3ccccc3-c3ccccc32)cc1, the inhibition [7] was 9.64% and the inhibition [8] was 6.56%.

In the case of CN(C)S(=O)(=O)c1ccc(N2CCN(S(=O)(=O)c3ccc(F)cc3)CC2)c(Cl)c1, the inhibition [7] is reported as 41.9% and the inhibition [8] is reported as 28.5%.

For Cc1ccc(-c2c[n+]3c(n2-c2ccccc2)SCC3)cc1, the inhibition [7] was 8.17% and the inhibition [8] was 24.7%.

For O=c1c2ccccc2cnn1CCOc1ccccc1, the inhibition [7] was -15.3% and the inhibition [8] was -21.5%.

In the case of CSCc1cc(N(C)c2ccccc2)nc(-c2ccccn2)n1, the inhibition [7] is reported as -19.7% and the inhibition [8] is reported as -1.49%.

Compound OC[C@H]1O[C@@H](Oc2ccc(O)cc2)[C@H](O)[C@@H](O)[C@@H]1O has an inhibition [7] of 7.6% and an inhibition [8] of -4.32%.

COc1cccc(-c2c(C(=O)N/N=C/c3ccncc3)nnn2-c2nonc2N)c1 gave an inhibition [7] of 3.64% and an inhibition [8] of 12.9%.

O=C(NNC1=Nc2ccccc2SC1)c1ccc(Cl)cc1 gave an inhibition [7] of 24.6% and an inhibition [8] of 5.18%.

In the case of COc1ccc(CN(C)C(=O)c2cccc(NC(=O)CC3SC(N4CCCCC4)=NC3=O)c2)c(OC)c1 (centres undefined), the inhibition [7] is reported as 26.9% and the inhibition [8] is reported as 30.3% (active).

With C#CC(=O)N(c1cc(OC)ccc1OC)C(C(=O)NC1CCCC1)c1cccs1 (centres undefined) the inhibition [7] was 49.7% (active) and the inhibition [8] was 7.33%.

Work on O=C(NCc1ccc(Cl)cc1)c1cccc(NC(=O)c2ccccc2)c1 yielded an inhibition [7] of -5.52% and an inhibition [8] of 26.9%.

For O=C(NC1CCCC1)c1cc(COc2ccc3ncccc3c2)on1, the inhibition [7] was 19.7% and the inhibition [8] was 43.3% (active).

Cc1ccc(S(=O)(=O)NC(=O)c2cc(C)n(-c3ccccc3)c2C)cc1 showed an inhibition [7] of -1.88% and an inhibition [8] of -1.79%.

Work on CCSc1nsc(NC(=O)Nc2cccc(F)c2)n1 yielded an inhibition [7] of 13.2% and an inhibition [8] of 15.4%.

For CC(C)(Sc1cc(C(C)(C)C)c(O)c(C(C)(C)C)c1)Sc1cc(C(C)(C)C)c(O)c(C(C)(C)C)c1, the inhibition [7] was 15.9% and the inhibition [8] was -0.87%.

Compound Cc1ccc(S(=O)(=O)NCCC(=O)N2CCN(c3ccccc3)CC2)cc1C has an inhibition [7] of 6.68% and an inhibition [8] of -3.89%.

Compound CSc1cccc(N/C(=N/S(=O)(=O)c2ccccc2)NN)c1 has an inhibition [7] of 5.54% and an inhibition [8] of 0.02%.

For c1ccc2c(c1)OCC(CNc1ncnc3sccc13)O2 (centres undefined), the inhibition [7] was 1.57% and the inhibition [8] was 37.9% (active).

CC(C)C[C@H]1CNC(=S)N1C[C@H]1CCCN1C[C@H](Cc1ccc(O)cc1)N1C[C@H](CC(C)C)N(CC2CCCCCC2)C1=S showed an inhibition [7] of 21.1% and an inhibition [8] of 16.3%.

Work on Cc1ccc2occ(/C=N/NC(=O)c3ccccc3Br)c(=O)c2c1 yielded an inhibition [7] of 40.7% and an inhibition [8] of 28.5%.

With CN1OC[C@@H]2CN(C(=O)c3ccc(-c4ccccc4)cc3)[C@H](c3ccc(-c4cccc(F)c4)cc3)C[C@@H]21 the inhibition [7] was -6.51% and the inhibition [8] was 18.4%.

Compound S=C(N/N=C/c1ccc2ncccc2c1)Nc1cccnc1 has an inhibition [7] of -1.24% and an inhibition [8] of -17.5%.

Compound CC1(C)C2CCC(C2)C1C/C=N/NC(N)=S (centres undefined) has an inhibition [7] of 17.5% and an inhibition [8] of 13.4%.

With CCc1ccc2nc3nc(C)cc(C)c3c(N)c2c1 the inhibition [7] was 20.2% and the inhibition [8] was 32.7% (active).

For Nc1ncnc(Sc2ccc(Cl)cc2)c1[N+](=O)[O-], the inhibition [7] was 13.4% and the inhibition [8] was 9.09%.

Clc1ccc(-c2noc(CSc3nnc(-c4ccncc4)n3-c3ccccc3)n2)cc1 gave an inhibition [7] of 8.46% and an inhibition [8] of 8.1%.

For Cc1ccccc1OCc1n(CC(=O)OC2CC(C)CCC2C(C)C)c2ccccc2[n+]1C (centres undefined), the inhibition [7] was 13% and the inhibition [8] was 22.8%.

With Cc1ccc(C(=O)NC2c3ccccc3-c3ccccc32)cc1 the inhibition [7] was 11.3% and the inhibition [8] was 12.1%.

In the case of O=C1/C(=C/c2cccnc2)SC(=S)N1C1CCS(=O)(=O)C1 (centres undefined), the inhibition [7] is reported as -0.1% and the inhibition [8] is reported as 21%.

In the case of O=C1c2cccc(NCCNCCO)c2C(=O)c2cccc(NCCNCCO)c21, the inhibition [7] is reported as -30.9% and the inhibition [8] is reported as 37.6% (active).
